Data from PubChem BioAssay AID686978 (National Center for Advancing Translational Sciences (NCATS), 2013).
About 64,000 (15%) of roughly 420,000 compounds were called active. Not shown: some 27% with an inconclusive outcome. The call rests on the fitted dose curve; in most records, active means well fitted inhibition curve with a large enough effect; inconclusive means small, poorly fitted or top-dose-only effect; inactive means flat fitted curve, though single readings scatter. Only a sample is shown.

Test: qHTS for Inhibitors of human tyrosyl-DNA phosphodiesterase 1 (TDP1): qHTS in cells in absence of CPT; further: nearly all actives have a fitted effect of over 55% in size
Conditions: DT40 Tdp1-/- hTDP1 cells, no CPT, ATP luminescence, 48 h; activity change, negative = growth inhibition: at 46.2 µM (top of the series)
How it was run: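 Chicken DT40 Tdp1-/- cells stably complemented with human TDP1 were seeded at 400 cells/well with DMSO in place of 20 nM camptothecin. After compound pinning, cells grew at least 48 hr at 37 °C; viability read by CellTiter-Glo luminescence.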
On the % scale 0 is the no-effect control and ±100 the full control effect; potency means the concentration at half of the fitted maximal effect.

SMILES | activity change, negative = growth inhibition | Potency
COc1ccc(C)cc1NC(=S)N1CCOCC1 | 5.24% (inactive) | 
O=C(NC1CCCC1)C(c1c(F)cccc1Cl)N(C(=O)c1csnn1)C1CC1 (stereo not drawn) | -3.6% (inactive) | 
O=c1onc(-c2c(F)cccc2F)n1-c1ccccc1Cl | 16.1% (inactive) | 
C/C(=N/NC(=O)c1ccn(C)n1)c1ccncc1 | 14.9% (inactive) | 
CCOc1cc(N2CCOCC2)c(OCC)cc1NC(=O)COc1cccc2cccnc12 |  | 10300 nM (active)
CCCC(C)n1[nH]c(=O)c2c(C)cc(C)nc21 (stereo not drawn) | -19.9% (inactive) | 
CC(=O)Nc1ccc(NC(=O)CSc2nnc3c4cc(Br)ccc4n(C)c3n2)cc1 | -18.7% (inactive) | 
CCOCC(=O)NCc1ccc2c(c1)cc(C)n2C | -13.3% (inactive) | 
CCc1cccc(C)c1NC(=O)COC(=O)Cc1ccsc1 | -18.7% (inactive) | 
C=CCNC(=O)c1ccccc1SCc1c(C)noc1C | 5.86% (inactive) | 
CCc1nnc(NC(=O)c2c(O)c3c([nH]c2=O)CCCC3)s1 | -24.8% (inactive) | 
Cc1noc(C)c1/C=N/Nc1ccc2ccccc2n1 | 7.72% (inactive) | 
CCN(C(=O)CSc1cccc[n+]1[O-])c1ccccc1 |  | 1840 nM (active)
COc1ccc(C2Nc3ccc(NC(=O)COC(C)=O)cc3C(=O)N2Cc2ccccc2)cc1COc1ccc(NC(C)=O)cc1 (stereo not drawn) |  | 12600 nM (active)
Cc1cc(S(=O)(=O)N2CCOCC2)ccc1OCC(=O)Nc1cccc(C(F)(F)F)c1 | -9.35% (inactive) | 
O=C1c2ccccc2-c2ccccc2NC1O (stereo not drawn) | 11% (inactive) | 
CCOc1cc(N2CCOCC2)c(OCC)cc1NC(=O)COc1cccc(Cl)c1 |  | 2590 nM (active)

SMILES | activity change, negative = growth inhibition | Potency
O=C(Nc1cccc(Cl)c1)c1cncn1-c1ccc(F)cc1 | -3.19% (inactive) | 
O=C(COC(=O)c1ccc(O)cc1)Nc1nccs1 | -0.707% (inactive) | 
COc1ccc(OC)c(Cc2cnc3nc(N)nc(N)c3c2C)c1 |  | 164 nM (active)
Cc1occc(=O)c1OCc1c(Cl)cccc1Cl | 12.3% (inactive) | 
CCC(C)N(C(=O)COC(=O)c1nc(Cl)ccc1Cl)C1CCS(=O)(=O)C1 (stereo not drawn) | -1.31% (inactive) | 
O=C1CN(C(=O)COc2c(Cl)cccc2Cl)c2ccccc2N1 | -19.7% (inactive) | 
O=C(CSc1cccc[n+]1[O-])c1ccc(Cl)cc1 |  | 5170 nM (active)
COc1ccccc1CNC(=O)CNC(=O)c1cn(-c2ccccc2OC)c(=O)c2ccccc12 | -18.7% (inactive) | 
CCOc1cc(C=NNC(=O)CCCC(=O)NN=Cc2ccc(O)c(OCC)c2)ccc1O | -3.64% (inactive) | 
Cc1cccc(N=Nc2c(O)[nH]c3ccc(F)cc23)c1 | -23.1% (inactive) | 
CCOc1n[nH]c(-c2ccccc2)n1 | 15.3% (inactive) | 
CCS(=O)(=O)C1=NSC2=NC(=O)/C(=C\c3ccc(OS(=O)(=O)c4ccccc4)cc3)C(=N)N21 | -23.1% (inactive) | 
O=C(CSc1cccc[n+]1[O-])c1ccc(-c2ccccc2)cc1 |  | 820 nM (active)
Cc1cc(SCc2c(F)cccc2Cl)nc(=O)[nH]1 | -21.7% (inactive) | 
Cc1cccc(CCNS(=O)(=O)c2ccc3c(c2)NC(=O)CO3)c1 | -17.4% (inactive) | 
COc1ccc(N2CCN(C(=O)CCc3nc(-c4ccc(C)cc4)no3)CC2)cc1 | -22.3% (inactive) | 
